The results in this text go back to PubChem BioAssay AID686978 (National Center for Advancing Translational Sciences (NCATS), 2013).

Structures are written as SMILES. Screen size: about 420,000 compounds; about 64,000 (15%) were called active. Not shown: some 27% with an inconclusive outcome. Calls come from the whole dose curve; as a rule, active = well fitted inhibition curve with a large enough effect; inconclusive = small, poorly fitted or top-dose-only effect; inactive = flat fitted curve, though single readings scatter. These entries were drawn from the full list. Entries that show only a call come without a potency.
Potency is the fitted concentration of half-maximal effect.

The test in a line: qHTS for Inhibitors of human tyrosyl-DNA phosphodiesterase 1 (TDP1): qHTS in cells in absence of CPT. Note: nearly all actives have a fitted effect of over 55% in size. Particulars: DT40 Tdp1-/- hTDP1 cells, no CPT, ATP luminescence, 48 h; activity change, negative = growth inhibition: at 46.2 µM (top of the series). The text has this:
Human tyrosyl-DNA phosphodiesterase 1 (TDP1) is a novel repair gene, and we propose to use it as a new target for anticancer drug development. TDP1 is not an essential protein, but under treatment with topoisomerase I poison (camptothecin: CPT), TDP1 works as a critical factor for cell survival. To directly identify novel TDP1 inhibitors active in a cellular environment, we have knocked-out the Tdp1 gene in chicken DT40 cells (Tdp1-/-) and generated a complemented counterpart cells that contains a stable transfection of the human TDP1 gene (Tdp1-/-;hTDP1 cells). For the primary screen, Tdp1-/-;hTDP1 cells will be exposed to small molecules in the presence or absence of CPT, and their growth kinetics will be evaluated after 48 hours by measuring ATP activity. […] The hit compounds will then be evaluated in the presence or absence of CPT using Tdp1-/- cells. […] In tertiary assays, biochemical gel-based assays will be used to assess whether the hit compounds specifically target TDP1.
To this end, we have screened this cell line against the MLSMR in two primary screens. In one screen we add CPT and in the other we screen in the absence of CPT; this AID represents the screen where CPT was absent.
NIH Chemical Genomics Center [NCGC]
NIH Molecular Libraries Probe Centers Network [MLPCN]
Assay Submitter (PI): Yves Pommier, NCI
DT40-hTDP1 cells without 20 nM Camptothecin (add 20 microL of DMSO in 1 L of cell culture medium) were dispensed at 400 cells/5microL/well in tissue culture treated 1536-well white wall/solid bottom assay plates (Greiner Bio-One North America, NC, U.S.A.) using a Multidrop Combi 8 channel dispenser (Thermo Fisher, Waltham, MA, USA). 23 nL compounds and controls were transferred using the pin tool (Kalypsys, San Diego, CA, USA) to the assay plates. The assay plates were then incubated at 37 masculineC for a minimum 48 hr. Three microL of Cell Titer Glo solution was added to the plates and incubated at RT in dark for 30 min. Luminescence was read using ViewLux (Perkin Elmer) with 1 sec exposure slow speed, high gain and 2x binning.
On the technique in general: In qHTS, concentration-response curves come from the screen itself.
On to `CCc1nccn1CCC(=O)N1CCCC(N2CCN(c3ccccc3F)CC2)C1` (centres undefined), for which the Potency result was “inactive”. For the compound `COc1cc2ccccc2cc1C(=O)N1CCOCC1`, the Potency result was “inactive”. The result for `CC(CCc1ccc(O)cc1)NCc1ccc(Cl)cc1Cl` (centres undefined) reads 18.4 µM (active); that for `COC(=O)Cc1c(O)ccn(Cc2cccc(C(F)(F)F)c2)c1=O`, “inactive”; that for `O=C(NCC(=O)N(c1ccccc1)C(C(=O)NCC1CCCO1)c1ccccc1)c1cccs1` (centres undefined), “inactive”. The result for `CC(=O)c1ccc(-c2cnc3c(NC=O)cc(-c4cccc(NS(C)(=O)=O)c4)cn23)cc1` reads 20.6 µM (active). The result for `O=C(CC1Sc2ccccc2NC1=O)NNc1ccc(Cl)c(Cl)c1` (centres undefined) reads 11.6 µM (active). For the compound `Cc1ccccc1NC(=O)C1CCN(C(=O)NC2CCCCC2)CC1`, the Potency result was “inactive”. Consider `O=C(CN1CCN(S(=O)(=O)c2ccc(Cl)s2)CC1)NCc1ccc(Cl)cc1`, for which the Potency entry was “inactive”.

For the compound `COc1ccc(OC)c(NC(=O)c2ccc3c(c2)CCN3S(C)(=O)=O)c1`, the Potency result is “inactive”. The result for `CC/C(=N\NC(=S)NC(C)C)c1ccc(OC(F)F)cc1` reads 16.4 µM (active). The result for `CCOc1ccc(CCN2C(=O)C(=O)N([C@@H](CC(C)C)CN3CCC[C@H]3CN3C(=O)C(=O)NC[C@@H]3Cc3ccccc3)C[C@@H]2CC(C)C)cc1` reads “inactive”. The same measure for `CC(=O)Nc1ccc(NC(=O)CSc2nnnn2-c2ccccc2F)cc1`: “inactive”. `CCOCC(=O)Nc1ncc(S(=O)(=O)c2ccc([N+](=O)[O-])cc2)s1`: the Potency entry is “inactive”. The result for `CC1(C)C=Cc2c(ccc(C(=O)/C=C/c3ccccc3)c2O)O1` reads 8.91 µM (active).

As for `CCOc1ccc(C(=O)CCN2CCOCC2)cc1`, the Potency was 20.6 µM (active). The same measure for `CCOC(=O)CNc1nc(Cl)nc(Nc2ccccc2)n1`: “inactive”; for `Cc1cc(/C=C2\SC(=Nc3ccc(N4CCOCC4)cc3)N(C)C2=O)c(C)n1-c1cccnc1`: “inactive”; for `O=C(O)C1=C(C(=O)O)C2CCC1C2`: “inactive”. The result for `CC(C)NC(=O)N1CC[C@@]2(CCCN(C(=O)c3cccn3C)C2)C1` reads “inactive”; that for `Cc1cc(Br)ccc1NC(=O)Cn1cnc2sc(C)c(S(=O)(=O)N3CCN(C)CC3)c2c1=O`, “inactive”; that for `COc1ccc(S(=O)(=O)N2CCCC2CNC(=O)C(=O)NC2CC2)cc1` (centres undefined), “inactive”. The same measure for `Cc1cn(COC/C=C/c2ccccc2)c(=O)[nH]c1=O`: “inactive”. Turning to `CS(=O)(=O)NCc1ccc(C(=O)NCc2ccccc2)cc1`, the Potency result was “inactive”. The same measure for `Cc1nn(C)c(C)c1Sc1ccccc1N`: “inactive”; for `CN1C(=O)[C@H]2[C@@H](C3CC3)N3C(=O)CN(Cc4ccccc4)C(=O)[C@@]3(C)[C@H]2C1=O`: “inactive”; for `CC1CCCC(N2CCN(C(=O)c3ccc(F)cc3)CC2)C1` (centres undefined): “inactive”. The same measure for `Cc1cc(N2CCN(c3cccc(C(F)(F)F)c3)CC2)n2nc(-c3ccccc3)nc2n1`: “inactive”; for `O=C(Nc1ccccc1C(=O)NCCCn1ccnc1)c1ccc(Cl)cc1Cl`: “inactive”. The same measure for `COc1cc(NC(=O)c2cc3ccc4cccnc4c3[nH]2)cc(OC)c1OC`: “inactive”. For `O=C(c1ccco1)N1CCN(CC(=O)N(C2CCCCC2)C2CCS(=O)(=O)C2)CC1` (centres undefined), the Potency result was “inactive”.

Take `N=c1c2c3c(sc2ncn1N)CCCCC3`: the Potency result was “inactive”. The same measure for `COc1ccc(Cc2nnc(N/N=C/c3ccccc3O)[nH]c2=O)cc1OC`: 0.0206 µM (active). With `O=C(NCCCN1CCOCC1)c1ccccc1NS(=O)(=O)c1ccc(Br)cc1`, the Potency result is “inactive”.

With `Cc1cc(=O)oc2c3c(cc(OCC(=O)NCCC(=O)N[C@@H](C)C(=O)O)c12)OC(C)(C)CC3`, the Potency entry was “inactive”. Consider `Cc1ccc(C(=O)N2CCN(S(=O)(=O)N3CCOCC3)CC2)cc1`, for which the Potency result was “inactive”.

As to `Cc1cc(C(=O)CC#N)c(C)n1CC(F)(F)F`, the Potency entry was “inactive”. Turning to `CCCCn1c(N)c(N(CC)C(=O)/C=C/c2ccco2)c(=O)[nH]c1=O`, the Potency entry was “inactive”. For the compound `C/C=C(/C)C(=O)Nc1cccc(C2=NOC3(C2)C[C@@H](C(N)=O)N(C(=O)C2(C)CC2)C3)c1` (some centres undefined), the Potency entry was “inactive”.

As for `O=C(NCc1ccccc1)C1c2ccccc2OCC(=O)N1CCCN1CCOCC1` (centres undefined), the Potency result is “inactive”. For `CN1CCN(c2ccccc2NC(=O)COc2ccc(C3CCCCC3)cc2)CC1`, the Potency is 16.4 µM (active). For `CCN(CC)CCCNC(=S)N(CCO)Cc1cc2cc3c(cc2[nH]c1=O)OCO3`, the Potency entry was “inactive”. On to `O=S(=O)(/N=C(/Nc1ccccn1)c1ccccc1)c1ccc(Cl)cc1`, for which the Potency result is “inactive”. The result for `CCOC(=O)Cc1cc(=O)[nH]c(/N=C(\N)Nc2ccc(OC)cc2)n1` reads “inactive”; that for `Cc1cccc(NC(=S)NC(=O)c2ccc(Br)o2)c1`, “inactive”; that for `Cc1ccc(CN2C(=O)N/C(=C/c3cc(C)n(-c4ccccn4)c3C)C2=O)cc1`, 23.1 µM (active). As to `Cc1nnc(N/N=C/c2ccccn2)[nH]c1=O`, the Potency is 2.91 µM (active).

For the compound `O=S(=O)(ON(c1ccccc1)S(=O)(=O)c1ccccc1)c1ccccc1`, the Potency entry was “inactive”. The result for `COc1ccc(C(=O)NCc2nnc(SCCOc3ccccc3)n2C)cc1` reads 29.1 µM (active); that for `CN(c1ccc(OCC(=O)O)cc1)S(=O)(=O)c1ccc2ccccc2c1`, “inactive”; that for `C#Cc1ccc([C@@H]2C=C(C(=O)O)O[C@H](OCCCCO)C2)cc1`, “inactive”.

As to `CCOc1cc(C(C(=O)NCC2CCCO2)N(C(=O)Cn2nnc3ccccc32)c2cccc(OC)c2)ccc1O` (centres undefined), the Potency result was “inactive”. The result for `COC(=O)CSc1nc2ccccc2c(=O)n1Cc1ccccc1` reads “inactive”; that for `COc1ccc(CNC(=O)[C@@H]2CC=C[C@@H]3CCN(C4CC4)C(=O)[C@@H]32)cc1`, “inactive”; that for `O=C(CSc1nnc(-c2c[nH]c3ccccc23)o1)c1ccccc1`, “inactive”. In the case of `CCN(CC)CCN(C(=O)c1cccc([N+](=O)[O-])c1)c1nc2ccc(OC)cc2s1`, the Potency entry is “inactive”. The result for `CCOC(=O)CSc1nnc(-c2cccc(Br)c2)o1` reads “inactive”; that for `O=C(NCCCN1CCN(C2CCCCC2)CC1)Nc1ccccc1C(F)(F)F`, “inactive”.

With `COc1ccc(-n2c(C)cc(C(=O)CSc3nnc(-c4cccs4)o3)c2C)cc1`, the Potency was 16.4 µM (active). `COc1ccccc1CC1(C)C(=O)Nc2ccc(OC(F)(F)F)cc21` (centres undefined): the Potency result was “inactive”. Turning to `CCCS(=O)(=O)NC(=O)C1(C)CCCN(C(=O)c2ccnc(Cl)c2)C1` (centres undefined), the Potency entry was “inactive”. The same measure for `O=C(NNS(=O)(=O)Cc1ccccc1)c1ccc([N+](=O)[O-])cc1`: “inactive”; for `COC(=O)c1ccccc1Oc1c(F)c(F)nc(N2CCOCC2)c1F`: “inactive”. On to `COc1ccc2c(c1)C(C)=CC(C)(C)N2C(=O)CNCc1ccc2c(c1)OCO2`, for which the Potency was 20.6 µM (active).

For `Cc1cc(C)cc(OCC(=O)Nc2c(C(=O)c3ccccc3)oc3ccccc23)c1`, the Potency result was “inactive”. Take `Cc1cc(=O)c2ccc(NC(=O)c3ccccc3)cc2[nH]1`: the Potency entry is “inactive”. Take `CC(C)CC(=O)N1CCN(Cc2ccccc2Br)CC1`: the Potency result was “inactive”. The result for `COc1ccccc1C(=O)NCCC(=O)NC1=NCCS1` reads “inactive”; that for `COc1ccccc1-c1c(C#N)c(N)nc2c1CCC2`, “inactive”.
